# The supplement of paper PMC13380429
# A number with no mark means an inactive call.
# Tested on: Vero E6 infected with SARS-CoV-2
# Assay: inhibition of SARS-CoV-2 cytopathic effect; higher = more antiviral protection, active = above 15
# Details: 48 h
Compound,inhibition of SARS-CoV-2 cytopathic effect (1 nM),inhibition of SARS-CoV-2 cytopathic effect (8.33 nM),inhibition of SARS-CoV-2 cytopathic effect (100 nM),inhibition of SARS-CoV-2 cytopathic effect (833.33 nM),inhibition of SARS-CoV-2 cytopathic effect (10000 nM)
CC(C)(C)C(=O)OCOC(=O)[C@@H]1N2C(=O)[C@@H](/N=C/N3CCCCCC3)[C@H]2SC1(C)C [pivmecillinam],1.02%,0.8%,-0.38%,-0.99%,0.82%
C=C1C(=O)O[C@@H]2[C@H]3C(C)=CC[C@@]34O[C@@]4(C)CC[C@@H]12 [arglabin],-2.02%,1.39%,-0.31%,-1.74%,29.2% (active)
COc1cc(C(=O)N2CCOCC2)cc(OC)c1OC [trimetozine],0.84%,0.93%,1.16%,4.1%,2.28%
CN1CC[C@H](c2c(O)cc(O)c3c(=O)cc(-c4ccccc4Cl)oc23)[C@H](O)C1 [alvocidib],2.38%,1.53%,7.55%,-19.4%,-9.43%
Nc1n[nH]c2nc3ccccc3nc12 [CDK1-5-inhibitor],0.56%,0.41%,0.84%,0.94%,-3.33%
CCC(C(=O)O)c1ccc(CC(C)C)cc1 (stereo not given) [butibufen],-2.32%,-1%,1.35%,2.34%,-0.15%
CCOc1ccc(Nc2nc(-c3c(C)nc4ccccn34)cs2)cc1,-1.73%,-0.39%,-1.68%,2.2%,1.71%
COc1ccc2cc1Oc1ccc(cc1)C[C@H]1c3cc(c(OC)cc3CCN1C)Oc1c(OC)c(OC)cc3c1[C@H](C2)N(C)CC3 [tetrandrine],-2.72%,-0.14%,-1.04%,-2.19%,69.3% (active)
CN(c1nccc(=O)[nH]1)C1CCN(c2nc3ccccc3n2Cc2ccc(F)cc2)CC1 [mizolastine],-1.24%,-0.74%,0.47%,0.93%,-1.33%
CCCCc1nc(Cl)c(CO)n1Cc1ccc(-c2ccccc2-c2nnn[nH]2)cc1 [losartan],0.46%,1.87%,-0.81%,-2.88%,-1.4%
CCS(=O)(=O)N1CCN(c2ccc(Nc3ncc(C(N)=O)c(NC4CC4)n3)cc2)CC1,-1.63%,-0.99%,-2.24%,2.08%,-5.53%
Clc1ccc(COC(Cn2ccnc2)c2ccc(Cl)cc2Cl)cc1 (stereo not given) [econazole],1.49%,1.04%,0.94%,3.08%,-1.91%
CCC[C@H]1C(=O)N2C(N(C)C)=Nc3ccc(C)cc3N2C1=O [azapropazone],-0.8%,-0.4%,-0.47%,-0.49%,-3.61%
O=C1Nc2ccc(Cl)cc2[C@@](C#CC2CC2)(C(F)(F)F)O1 [efavirenz],-5.64%,-1.07%,0%,-0.49%,-1.92%
CC(C)(C)c1ccc(/C=C/C(=O)Nc2ccc3c(c2)OCCO3)cc1,-2.25%,0.94%,1.24%,-0.32%,-0.3%
O=[N+]([O-])c1ncc[nH]1 [azomycin-(2-nitroimidazole)],1.8%,1.77%,0.86%,2.21%,-0.1%
CC(C)(O)C(=O)Nc1ccc([N+](=O)[O-])c(C(F)(F)F)c1 [2-hydroxyflutamide],0.48%,0.38%,-0.65%,-2.57%,-4.93%
Oc1nc(-c2ccc(C(F)(F)F)cc2)nc2c1CSCC2,4.88%,2.98%,3.97%,2.58%,0.15%
